Results taken from PubChem BioAssay (EPA / NIEHS).
Activity calls are given as the source filed them. Rule for the calls: active = hit-call score of the fitted dose curve at least 0.9, where 1 is the maximum; inactive = score below 0.9.

assay: CCTE_Mundy_HCI_Cortical_NOG_NeuriteLength: CCTE's Neurite Outgrowth Assay in rat cortical cells for Neurite Length, Mundy Lab (AID 2284213);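 for AC50: neurites imaged about 48 to 50 h after chemical exposure began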
Protocol: CCTE_Mundy_HCI_Cortical_NOG is a multiplexed, cell-based-readout assay that uses rat primary cortical cells with measurements taken at 50.33 hours after chemical dosing in a microplate: 96-well plate.CCTE_Mundy_HCI_Cortical_NOG_NeuriteLength is one of four components of the CCTE_Mundy_HCI_Cortical_NOG assay. It measures neurite outgrowth related to the neurite length using High Content Imaging of fluorescently labelled markers.[…] Using a type of morphology reporter, loss -of-signal activity can be used to understand developmental effects.
Exposure starts 2 hours post-plating by adding 10 ul of the working solution to 90 ul of media in the wells for a 1/10 dilution. Forty-eight hours after chemical treatment cells are fixed by direct addition of 100 ul of warm (37C) Dulbecco's phosphate buffered saline (DPBS) fixative solution containing 8% paraformaldehyde, 8% sucrose, and 0.1% of 3 mg/ml Hoechst 33342 into each well. Primary antibodies are prepared by dilution in Immunocytochemical Staining Buffer (ISB), 10X Dulbecco's PBS, 0.1% Saponin, 5% Bovine Serum Albumin, 0.5% NaN3 (Sodium Azide) and betaIII-tubulin (rabbit anti-betaIII-tubulin, 1:800) followed by Alexa Fluor-488 secondary (1:500) to label neuronal cell bodies and neurites. A Cellomics ArrayScan VTi HCS Reader is used for automated image acquisition and analysis of neurite outgrowth.

outcome, inactive:
C[C@@H]1CCO[C@H]2Cn3cc(C(=O)NCc4ccc(F)cc4F)c(=O)c(O)c3C(=O)N12
CCCCCC=C(C)C(CC)CCO (stereo not given)
CC(=O)N[C@@H](CC(=O)O)C(=O)O
F
[Li+]
CC(C)O
CCN(CC)CCCC(C)Nc1nc(C)cc(Nc2ccc3nc(C)cc(N)c3c2)n1 (stereo not given)
Cc1[nH]n(C)c(=O)c1C(=O)c1ccc(C(F)(F)F)cc1S(C)(=O)=O
CC(C)c1nn(C(=O)NC(C)(C)C)c(=O)n1N
CCc1ccccc1
CN(C)CCCn1cc(C2=C(c3c[nH]c4ccccc34)C(=O)NC2=O)c2ccccc21
CCCCCC(C)(CC)C(=O)NC (stereo not given)
C[C@@H]1CC[C@@H](C(C)(C)O)[C@H](O)C1

AC50, active:
CC(CNC(=S)[S-])NC(=S)[S-].[Zn+2] (stereo not given) 27.6 µM
BrC1CC(Br)CC(Br)CC(Br)CC(Br)CC(Br)C1 (stereo not given) 8.28 µM
